# Assay results: PubChem BioAssay (Tox21)
# Inconclusive results are not listed. Where a call stands in place of a potency, no number is given. A number with no mark means an inactive call. The source made the active and inactive calls. Calls come from the whole dose curve; as a rule, active = well fitted cell-killing curve with a large enough effect in the repeat runs; inconclusive = weak or mixed curves, or effect the other way; inactive = flat fitted curve, though single readings scatter.
# Key:
# [1] = cAMP Responsive Elements (CRE) small molecule antagonists, cell-based qHTS assay: qHTS cell viability counter screen (AID 2060913); note: nearly all actives have a fitted effect of over 40% in size
# How it was run: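 HEK293T CRE-bla, 2,000 cells/well, 18 h preincubation; cpd in DMSO + NKH477 0.25 uM final, 3 h 37 C/5% CO2; LiveBLAzer 2 h RT, then CellTiter-Glo 30 min RT, luminescence.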
# [2] = cAMP Responsive Elements (CRE) small molecule agonists, cell-based qHTS assay: qHTS cell viability counter screen (AID 2060914);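 note: viability read after 3 h of compound exposure; nearly all actives have a fitted effect of over 50% in size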
# How it was run: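 Cytotoxicity counter screen multiplexed with the CRE-bla reporter assay in HEK 293T cells: 3 h compound exposure at 37 °C, followed by CellTiter-Glo luminescence measured in the same wells.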
SMILES,Potency [1],Potency [2],"viability change, negative = cytotoxic [1]","activity change, negative = cytotoxicity [2]"
CCCCCCCCCCCCCCCC(=O)NCCO,inactive,inactive,–,–
CCCCCCCCC(=O)OCC(C)OC(=O)CCCCCCCC (stereo not given),inactive,inactive,–,–
CC(C)COC(=O)COc1ccc(Cl)cc1Cl,inactive,inactive,–,–
CN(C)[C@@H](CCOc1cccc2ccccc12)c1ccccc1,inactive,inactive,–,–
OC[C@@H](O)[C@H](O)[C@H](O)[C@@H](O)CO,inactive,inactive,–,–
Cc1ccc(NC=O)c(C)c1,inactive,inactive,–,–
Cc1ccc(N)cc1[N+](=O)[O-],inactive,inactive,–,–
CCN(CC)S(=O)(=O)c1ccc(C(=O)O)cc1,inactive,inactive,–,–
Cc1ccc(S(=O)(=O)NCl)cc1,inactive,inactive,–,–
CN(C)CCCCCCN(C)C,inactive,inactive,–,–
CC1Cc2ccccc2N1NC(=O)c1ccc(Cl)c(S(N)(=O)=O)c1 (stereo not given),inactive,inactive,–,–
CCCCCCCCCC(=O)OC,inactive,inactive,–,–
O=C1c2ccccc2C(=O)C1c1nc2ccccc2c(Br)c1O,inactive,inactive,–,–
CC(C)NC(=O)c1ccccc1N,inactive,inactive,–,–
CCCCCCCCS(=O)(=O)O,inactive,inactive,–,–
ON(Cc1ccccc1)Cc1ccccc1,inactive,inactive,–,–
O=C(O)c1cc(N=Nc2ccc(S(=O)(=O)Nc3ccccn3)cc2)ccc1O,inactive,inactive,–,–
O=C(c1ccccc1)c1ccc(O)c(O)c1O,inactive,inactive,–,–
CCCCCCCCCCCCSC,inactive,inactive,–,–
CCCCCCC(=O)c1ccccc1,inactive,inactive,–,–
CCc1ccc(C)nc1,inactive,inactive,–,–
CCC1CCC(CCC(=O)O)C1 (stereo not given),inactive,inactive,–,–
CC(=O)N[C@@H](CS)C(=O)O,inactive,inactive,–,–
Cc1c2oc3c(C)ccc(C(=O)N[C@@H]4C(=O)N[C@H](C(C)C)C(=O)N5CCC[C@H]5C(=O)N(C)CC(=O)N(C)[C@@H](C(C)C)C(=O)O[C@@H]4C)c3nc-2c(C(=O)N[C@@H]2C(=O)N[C@H](C(C)C)C(=O)N3CCC[C@H]3C(=O)N(C)CC(=O)N(C)[C@@H](C(C)C)C(=O)O[C@@H]2C)c(N)c1=O,inactive,inactive,–,–
O=C1CCCC(=O)O1,inactive,inactive,–,–
c1cc(OCC2CO2)cc(OCC2CO2)c1 (stereo not given),inactive,inactive,–,–
Cc1cccc(Nc2ccccc2)c1,inactive,inactive,–,–
C#CC(C)N(C)C(=O)Nc1ccc(Cl)cc1 (stereo not given),inactive,inactive,–,–

SMILES,Potency [1],Potency [2],"viability change, negative = cytotoxic [1]","activity change, negative = cytotoxicity [2]"
CCCCC(CC)COC(=O)c1ccc(N(C)C)cc1 (stereo not given),inactive,inactive,–,–
CNC(=O)c1ccccc1,inactive,inactive,–,–
O=S(=O)(O)c1cc(O)c2ccc(Nc3ccccc3)cc2c1,inactive,inactive,–,–
COc1cc(O)c(C(=O)c2ccccc2)cc1S(=O)(=O)O,inactive,inactive,–,–
CCCc1ccccc1O,inactive,inactive,–,–
CC(C)c1ccc(C(=O)N=C(N)N)cc1S(C)(=O)=O,inactive,inactive,–,–
O=C(O)c1c(Cl)ccc(Cl)c1Cl,inactive,inactive,–,–
CCC(C)(CN(C)C)OC(=O)c1ccccc1 (stereo not given),inactive,inactive,–,–
NCC[C@H](O)C(=O)N[C@@H]1C[C@H](N)[C@@H](O[C@H]2O[C@H](CN)[C@@H](O)[C@H](O)[C@H]2O)[C@H](O)[C@H]1O[C@H]1O[C@H](CO)[C@@H](O)[C@H](N)[C@H]1O,–,–,0.2% [at 0.349 µM],-8.14% [at 0.349 µM]
CC(=O)[C@@]1(O)CC[C@H]2[C@@H]3C[C@H](C)C4=CC(=O)C=C[C@]4(C)[C@@]3(F)[C@@H](O)C[C@@]21C,inactive,inactive,–,–
CC(=O)OC/C=C(\C)CC/C=C(\C)CCC=C(C)C,inactive,inactive,–,–
O=C(O)CC(O)C(=O)O (stereo not given),inactive,inactive,–,–
O=c1[nH]cnc2c1ncn2[C@H]1CC[C@@H](CO)O1,inactive,inactive,–,–
C=CC(=O)OCCC#N,inactive,inactive,–,–
Cc1c(N)cccc1Cl,inactive,inactive,–,–
O=C1Cc2ccccc2N1c1c(Cl)cccc1Cl,inactive,inactive,–,–
C1N2CN3CN1CN(C2)C3,inactive,inactive,–,–
Cn1c(=O)c2c(ncn2CC2OCCO2)n(C)c1=O,inactive,inactive,–,–
CCCCOCC(C)O (stereo not given),inactive,inactive,–,–
CC/C=C\CCOC(=O)CC,inactive,inactive,–,–
CC(C)=CCC/C(C)=C/C=O,inactive,inactive,–,–
C=CCc1cc(OC)c(O)c(C(=O)NCCO)c1,inactive,inactive,–,–
Cc1occc(=O)c1OC(=O)C(C)C,inactive,inactive,–,–
C=C(C)C(=O)O[C@H]1C[C@@H]2CC[C@@]1(C)C2(C)C,inactive,inactive,–,–
O=C1NC(=O)c2cccc3cccc1c23,inactive,inactive,–,–
NNc1nncc2ccccc12,inactive,inactive,–,–
CCOC(=O)[C@H](CCc1ccccc1)N[C@@H](C)C(=O)N1Cc2ccccc2C[C@H]1C(=O)O,inactive,inactive,–,–
